From the supplement of paper PMC6555819

Assays:
Assay in all cases: PBM binding z-score (relative to random genomic background probes); higher = stronger binding; sequences stand for … in GC…GCGATTGACAGCGTAGAATGAAGG
[1] = tested on: PPARg:RXRa DBDmut IVT, anti-RXR (DBD mutation: RXRa K156A/R161A, NR concentration 270 nM, RXRa partner concentration 90 nM)
Method in brief: (§1)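 Binding z-scores were set against random background probes. The data came from custom Agilent 4×180K protein-binding microarrays carrying double-stranded probes with 34-nt variable regions, incubated 1 h with ligand-free nuclear receptor dimers. Partner-specific antibodies detected binding, and scanned fluorescence was regression-normalized.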

[2] = tested on: PPARg:RXRa IVT, anti-PPARg (NR concentration 270 nM, RXRa partner concentration 90 nM)
Method in brief: as §1

[3] = tested on: PPARg DBDmut:RXRa IVT, anti-PPARg (DBD mutation: PPARg1 K132A/R137A, NR concentration 270 nM, RXRa partner concentration 90 nM)
Method in brief: as §1

[4] = tested on: PPARg DBDmut IVT, anti-PPARg (DBD mutation: PPARg1 K132A/R137A, NR concentration 270 nM)
Method in brief: as §1

[5] = tested on: PPARg homodimer (NR concentration 180 nM)
Method in brief: as §1

[6] = tested on: PXR:RXRa (NR concentration 270 nM, RXRa partner concentration 90 nM)
Method in brief: as §1

[7] = tested on: PXR homodimer (NR concentration 270 nM)
Method in brief: as §1

[8] = tested on: RARa:RXR (NR concentration 270 nM, RXRa partner concentration 90 nM)
Method in brief: as §1

[9] = tested on: RARa homodimer (NR concentration 270 nM)
Method in brief: as §1

[10] = tested on: RARb:RXRa (NR concentration 270 nM, RXRa partner concentration 90 nM)
Method in brief: as §1

[11] = tested on: RARb homodimer (NR concentration 270 nM)
Method in brief: as §1

[12] = tested on: RARg:RXRa (NR concentration 270 nM, RXRa partner concentration 90 nM)
Method in brief: as §1

[13] = tested on: RARg homodimer (NR concentration 270 nM)
Method in brief: as §1

[14] = tested on: RXRa DBDmut IVT, anti-RXR (DBD mutation: RXRa K156A/R161A, NR concentration 90 nM)
Method in brief: as §1

[15] = tested on: RXRa homodimer (NR concentration 180 nM)
Method in brief: as §1

[16] = tested on: THRa:RXRa (NR concentration 90 nM, RXRa partner concentration 90 nM)
Method in brief: as §1

[17] = tested on: THRa homodimer (NR concentration 90 nM)
Method in brief: as §1

[18] = tested on: VDR homodimer (NR concentration 270 nM)
Method in brief: as §1

Sequence	PBM binding z-score [1]	PBM binding z-score [2]	PBM binding z-score [3]	PBM binding z-score [4]	PBM binding z-score [5]	PBM binding z-score [6]	PBM binding z-score [7]	PBM binding z-score [8]	PBM binding z-score [9]	PBM binding z-score [10]	PBM binding z-score [11]	PBM binding z-score [12]	PBM binding z-score [13]	PBM binding z-score [14]	PBM binding z-score [15]	PBM binding z-score [16]	PBM binding z-score [17]	PBM binding z-score [18]
ACTAGCAGGCCAAGTTTGGGTCACTAAAACAAAG	0.86	1.41	-0.183	-0.616	0.00653	0.707	-0.272	1.49	-0.238	1.79	2.17	2.1	1.53	-0.281	0.88	2.52	0.917	0.383
AGAATGAGGTTACCAAAGATCAGGTAAACGCTTG	3.32	3.43	0.874	0.666	0.758	1.64	-0.0452	2.29	0.183	2.09	0.973	2.09	1.47	0.793	2.75	2.98	1.22	0.168
TCTAGTTGGTCAAATGTCACACACTCGAAATGCG	2.7	3.59	1.9	2.34	2.58	1.09	0.666	1.67	1.52	1.89	1.64	1.73	1.78	1.24	1.68	0.653	0.677	0.702
TCATATAGGTAAATGCTCGGTGAAAGTCCGATCT	4.09	1.97	0.975	0.65	0.847	0.631	0.54	0.843	0.605	0.474	0.197	0.387	0.081	1.45	0.76	0.193	0.208	0.375
GCGAGTGGGGCAAAGCAGGTTACCATAAGGTTGG	3.82	2.88	-0.867	-0.658	0.436	0.562	-0.254	0.873	0.0402	1	1.29	0.324	0.332	-0.292	0.339	2.93	0.0981	-0.134
CGAACTAGGTCACCGGAAGGTCAAAGTCCGCATG	7.98	8.54	0.875	0.855	8.74	5.95	2.08	7.52	2.97	5.2	5.45	8.27	7.14	2.43	6.38	4.36	2.81	4.01
CTCGAAAGGTCGGTTGTGGTGAGTATACGGATAA	0.261	0.611	-0.0487	0.467	1.3	1.13	0.427	1.81	1.01	3.03	1.92	2.21	2.35	1.08	1.79	2.66	0.291	0.903
ACTATTAGTTGACTTAGAGCAACCGATACGACGC	-0.101	0.383	1.2	1.1	0.577	-0.152	0.119	-0.00338	1.16	0.073	-0.15	0.294	0.597	0.671	0.318	0.0226	0.0225	-0.0313
GGAACGAGGGCAGGTTGATAGCAGAGTTTGATGG	2.17	1.68	-0.931	-0.47	0.542	0.273	0.636	0.164	0.17	1.87	1.3	0.763	1.26	0.971	0.496	0.552	0.392	1.16
CCTACTGGGCCAAAAGGGTCATTGATGCCGATAA	4.13	3.9	-0.517	-1.13	2.18	3.16	0.631	3.57	-0.0364	2.74	3.22	3.29	2.71	0.103	3.26	2.17	-0.01	2.72
TCATATAGGTAAGAGGTGAAAGTCGGTGTGGTAA	4.67	4.43	1.44	0.671	1.73	1.31	0.509	2	1.54	1.44	1.34	1.19	0.66	1.84	1.99	1.69	0.894	0.13
CCTACTGGGCCATCAGGTCCTTGATATCAACGTT	3.89	3.63	0.113	-0.684	0.311	-0.471	-0.404	-0.307	0.115	0.33	0.0749	-0.0484	0.0919	-0.586	-0.412	0.183	0.322	0.000123
ACGAGCAGGCCAAGTTTGGGTCACTCAAACAAAG	-0.114	0.246	-0.842	-0.922	0.235	0.69	-0.152	1.46	-0.613	1.54	2.28	2.29	1.45	-0.315	0.708	2.59	1.04	0.234
CCTGCTAGGTCATGGTCGGCTAATCTACAGTATG	4.22	3.41	0.753	-0.172	1.51	1.41	-0.226	2.46	-0.276	3.93	2.46	3.92	4.63	1.75	2.82	3.01	1.29	0.379
AGAATGAGGTTAAGATCAGAGAAACAGAATACAT	2.25	2.51	1.54	1.04	0.538	1.22	0.611	2.03	0.226	1.86	0.686	2.05	1.45	0.652	2.36	2.29	0.47	0.291
ACAGACAGGTGAGTGAAGGTAACTGAGCTGGACG	0.252	0.903	-0.468	-0.756	-0.197	0.0727	-0.00734	0.487	-0.0985	0.632	0.0356	0.592	0.479	-0.622	0.511	1.75	-0.353	-0.218
